Data from PubChem BioAssay (Tox21).
Records with an inconclusive call do not appear. A number with no mark means an inactive call. Calls of active or inactive are those of the source. Calls come from the whole dose curve; as a rule, active = well fitted activation curve with a large enough effect in the repeat runs; inconclusive = weak or mixed curves; inactive = no such curve, though single readings can be large or run the other way.

The compounds below were run against Nuclear receptor subfamily 1 group I member 3 (Homo sapiens) (UniProt Q14994) (assay: qHTS assay to identify small molecule agonists of the constitutive androstane receptor (CAR) signaling pathway (AID 1224839; note: nearly all actives have a fitted effect of over 15% in size;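 for activation: HepG2 cells stably carrying human CAR and a CYP2B6 luciferase reporter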)). Details: HepG2 hCAR CYP2B6-luciferase, agonist mode, 24 h; series mostly up to 92.4 µM; activation: at the top concentration.
Sequence of Nuclear receptor subfamily 1 group I member 3 (Homo sapiens) (Q14994 whole entry, looked up): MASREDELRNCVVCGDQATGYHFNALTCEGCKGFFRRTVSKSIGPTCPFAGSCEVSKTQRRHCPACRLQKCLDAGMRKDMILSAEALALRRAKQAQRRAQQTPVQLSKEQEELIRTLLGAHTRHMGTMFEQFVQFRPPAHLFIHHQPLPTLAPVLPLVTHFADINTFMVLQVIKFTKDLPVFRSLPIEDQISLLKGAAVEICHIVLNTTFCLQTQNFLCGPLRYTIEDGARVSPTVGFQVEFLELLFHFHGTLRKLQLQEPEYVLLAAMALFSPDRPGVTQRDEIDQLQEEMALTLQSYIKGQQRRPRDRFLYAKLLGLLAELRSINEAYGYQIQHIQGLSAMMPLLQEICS
Excerpt: National Center for Advancing Translational Sciences [NCATS] NIH Chemical Genomics Center [NCGC] U.S. Environmental Protection Agency [EPA] National Institutes of Environmental Health Sciences [NIEHS] National Toxicology Program [NTP] Assay overview: The constitutive androstane receptor (CAR) is a nuclear receptor which regulates multiple drug metabolizing enzymes (DMEs) and transporters. Activating CAR will generally increase the transcription and subsequent translation of CYP2B6 and CYP3A4. These two DMEs represent about 50% of the drug metabolizing potential in the body. […] Recently, there have also been studies performed indicating CARs role in energy metabolism and cancer therapy. Therefore, inducing CARs activity could have a potential effect on diabetes and cancer. Identifying environmental toxins and compounds which modulate CAR, through the use of the Tox21 10K compound collection, will be an important step in determining the toxicity and potential therapeutic effects these factors will have on the human body.
Assay Protocol Summary: A double-stable (hCAR and CYP2B6-2.2kb) transfected cell line, derived from human hepatoma (HepG2) cells, was utilized for the duration of the quantitative high-throughput screens. The HepG2-CYP2B6-hCAR cells suspended in DMEM culture medium supplemented with 10% FBS, 5 ug/mL blasticidin, 0.5 mg/mL geneticin, 100 U/mL penicillin and 100 ug/mL streptomycin were dispensed at 2500 cells/4 uL/well in 1536-well white solid bottom plates using a Multidrop Combi. After the assay plates were incubated at 37 C/5% CO2 for 4 hrs, 23 nL of compounds at 15 concentrations (from 5-48 columns) or positive control (from 1 to 4 columns) were transferred to the assay plates using a Pintool station. One uL of PK11195, was added using a Flying Reagent Dispenser to generate a final concentration of 0.75 uM PK11195 inside each well. After a 24 hr incubation period at 37 C/5% CO2, four uL of ONE-Glo reagent was added into the assay plates using a Flying Reagent Dispenser. After a 30 min incubation period at room temperature, the luminescence intensity in the assay plates was measured using a ViewLux plate reader.
% is set by controls: 0 for no effect and ±100 for the full control effect; potency is the fitted concentration of half-maximal effect.

**Q.** With COC(=O)CC#N as the compound, how does the “activation” value read?
**A.** Its value is -0.982%.

**Q.** For CC(C(O)c1ccccc1)N(C)CCOC(c1ccccc1)c1ccccc1 (stereo not given), which “activation” value is on record?
**A.** The value was -6.06% [at 42.5 µM].

**Q.** Which “activation” value does the source give for CCN(CC)CCSC(=O)C(c1ccccc1)c1ccccc1 here?
**A.** The value was -0.722% [at 42.5 µM].

**Q.** Which “activation” value does the source give for CC(C)=CCCC(C)O (stereo not given) here?
**A.** The value was -2.14%.

**Q.** Which “activation” value does the source give for CC(C)C(=O)OCc1ccccc1 here?
**A.** The value was -2.14%.

**Q.** How did the “activation” value turn out when COc1cccc(CCc2ccccc2OCC(CN(C)C)OC(=O)CCC(=O)O)c1 (stereo not given) was run?
**A.** Its value is 7.39% [at 42.5 µM].

**Q.** Which “activation” value does the source give for CCOC(=O)COc1ccc(C)cc1 here?
**A.** Its value is -2.7%.

**Q.** With Cc1cccc(C)c1NC(=O)CN1CCN(CCCC(c2ccc(F)cc2)c2ccc(F)cc2)CC1 as the compound, how does the “activation” value read?
**A.** The value was 1.77% [at 42.5 µM].

**Q.** With COc1cc(C=C2CCC/C(=C\c3ccc(O)c(OC)c3)C2=O)ccc1O as the compound, how does the “activation” value read?
**A.** The value was -0.902% [at 42.5 µM].

**Q.** CC(C)(C)c1cc(CCC(=O)NCCCCCCNC(=O)CCc2cc(C(C)(C)C)c(O)c(C(C)(C)C)c2)cc(C(C)(C)C)c1O was tested. Which “activation” value did it give?
**A.** Its value is -15.1%.

**Q.** For Cc1ccc2ccc3cccc4ccc1c2c34, which Potency is on record?
**A.** Its Potency is 30.6 µM (active).

**Q.** For CCCCN(CCCC)CCC(O)c1cc2c(Cl)cc(Cl)cc2c2cc(C(F)(F)F)ccc12 (stereo not given), which “activation” value is on record?
**A.** The value was -0.284% [at 42.5 µM].

**Q.** With C=C(C)CCCC as the compound, how does the “activation” value read?
**A.** Its value is 0.262%.

**Q.** How did the “activation” value turn out when O=C1OC(=O)c2ccc3c4c(ccc1c24)C(=O)OC3=O was run?
**A.** The value was -3.65%.

**Q.** Which Potency does the source give for CN(C)c1ccc(N=NS(=O)(=O)O)cc1 here?
**A.** Its Potency is 25.7 µM (active).

**Q.** With O=C(O)Cc1ccc(OCCNC[C@H](O)c2ccccc2)cc1 as the compound, how does the “activation” value read?
**A.** Its value is -0.204% [at 42.5 µM].

**Q.** How did the “activation” value turn out when CCC(C)(C)c1cc(O)c(C(C)(C)CC)cc1O was run?
**A.** Its value is -4.48%.

**Q.** How did the “activation” value turn out when CCCCCCCCCCCCCC[n+]1ccccc1 was run?
**A.** The value was -6.36%.

**Q.** With CC=O as the compound, how does the “activation” value read?
**A.** Its value is -12.9%.

**Q.** CCCC(=O)OCC(COC(=O)CCC)OC(=O)CCC was tested. Which “activation” value did it give?
**A.** The value was -2.29%.

**Q.** Which “activation” value does the source give for CCC1(c2cnc[nH]2)Cc2ccccc2C1 here?
**A.** The value was 3.32% [at 42.5 µM].

**Q.** How did the “activation” value turn out when O=C1OC(=O)c2cccc3cccc1c23 was run?
**A.** Its value is 1.63%.

**Q.** How did the “activation” value turn out when OCCCc1cccnc1 was run?
**A.** Its value is -0.499%.

**Q.** How did the “activation” value turn out when CCCCN(C)C was run?
**A.** The value was -1.63%.

**Q.** How did the “activation” value turn out when CC(C)=C1CC[C@@H](C)CC1=O was run?
**A.** Its value is 1.2%.

**Q.** For CCOC(/C=C(\C)CCC=C(C)C)OCC, which “activation” value is on record?
**A.** Its value is 0.46%.

**Q.** For Cc1cccc(N(C)C)c1, which “activation” value is on record?
**A.** The value was -0.128%.

**Q.** For CNCC[C@H](Oc1cccc2ccccc12)c1cccs1, which “activation” value is on record?
**A.** The value was -21.2% [at 42.5 µM].

**Q.** With COC(=O)[C@]1(C)CCC[C@@]2(C)[C@H]1CC=C1C=C(C(C)C)CC[C@@H]12 as the compound, how does the “activation” value read?
**A.** Its value is 10.9%.

**Q.** For CCc1cccc(CC)c1N(COC)C(=O)CS(=O)(=O)O, which “activation” value is on record?
**A.** The value was -0.677%.

**Q.** How did the activation turn out when N[C@@H](CSSC[C@H](N)C(=O)O)C(=O)O was run?
**A.** The activation was -0.0368% [at 0.349 µM].

**Q.** How did the Potency turn out when CCN(CC)c1ccc(N)cc1 was run?
**A.** Its Potency is 7.05 µM (active).

**Q.** For CCCCCCCCCCCCOC(=O)c1cc(O)c(O)c(O)c1, which Potency is on record?
**A.** The Potency was “inactive”.

**Q.** With COc1ccc2sc(C(=O)Nc3nnn[nH]3)c(OC(C)C)c2c1 as the compound, how does the “activation” value read?
**A.** The value was -11.5%.

**Q.** For CCCCCCOc1cc(C)c(O)c(C)c1C, which Potency is on record?
**A.** The Potency was 49.2 µM (active).

**Q.** How did the “activation” value turn out when CCOC(=O)[C@@](C)(N)Cc1ccc(O)c(O)c1 was run?
**A.** The value was -1.1% [at 42.5 µM].

**Q.** O=C1c2c(O)ccc([N+](=O)[O-])c2C(=O)c2c([N+](=O)[O-])ccc(O)c21 was tested. Which “activation” value did it give?
**A.** The value was -24.5%.

**Q.** With CC(C)(C)C1=CC(=O)C=C(C(C)(C)C)C1=O as the compound, how does the “activation” value read?
**A.** The value was 11.5%.

**Q.** With CC(O)C#CC(C)O (stereo not given) as the compound, how does the “activation” value read?
**A.** Its value is -16.1%.

**Q.** CC(=O)C=O was tested. Which “activation” value did it give?
**A.** The value was 1.1%.
